In ChEMBL document CHEMBL2218924, “A broad activity screen in support of a chemogenomic map for kinase signalling research and drug discovery” (Biochem J, 2013):

Columns and labels:
[1] = target: T1, Tyrosine-protein kinase ITK/TSK (Homo sapiens) (UniProt Q08881); settings: at 10 µM
T1 sequence (whole entry): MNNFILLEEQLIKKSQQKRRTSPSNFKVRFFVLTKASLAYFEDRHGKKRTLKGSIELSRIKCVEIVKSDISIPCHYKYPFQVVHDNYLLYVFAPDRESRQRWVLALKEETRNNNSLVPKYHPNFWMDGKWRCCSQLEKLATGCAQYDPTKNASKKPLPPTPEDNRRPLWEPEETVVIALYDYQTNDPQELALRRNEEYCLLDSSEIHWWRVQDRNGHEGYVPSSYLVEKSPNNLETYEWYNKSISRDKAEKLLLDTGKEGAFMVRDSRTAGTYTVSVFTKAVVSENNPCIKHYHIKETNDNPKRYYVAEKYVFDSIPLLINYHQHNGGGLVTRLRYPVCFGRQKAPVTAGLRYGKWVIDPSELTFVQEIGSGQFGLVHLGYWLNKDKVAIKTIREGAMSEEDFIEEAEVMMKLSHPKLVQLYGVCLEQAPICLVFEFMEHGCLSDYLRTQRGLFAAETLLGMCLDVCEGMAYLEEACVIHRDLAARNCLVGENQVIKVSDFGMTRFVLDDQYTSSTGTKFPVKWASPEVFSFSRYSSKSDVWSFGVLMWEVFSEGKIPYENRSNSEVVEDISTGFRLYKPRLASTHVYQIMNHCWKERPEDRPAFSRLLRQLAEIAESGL

[2] = target: Tyrosine-protein kinase JAK2 (Homo sapiens) (UniProt O60674); settings: at 1 µM
[3] = target: Tyrosine-protein kinase JAK2 (Homo sapiens) (UniProt O60674); settings: at 10 µM
[4] = target: T2, Tyrosine-protein kinase JAK3 (Homo sapiens) (UniProt P52333); settings: at 1 µM
T2 sequence (whole entry): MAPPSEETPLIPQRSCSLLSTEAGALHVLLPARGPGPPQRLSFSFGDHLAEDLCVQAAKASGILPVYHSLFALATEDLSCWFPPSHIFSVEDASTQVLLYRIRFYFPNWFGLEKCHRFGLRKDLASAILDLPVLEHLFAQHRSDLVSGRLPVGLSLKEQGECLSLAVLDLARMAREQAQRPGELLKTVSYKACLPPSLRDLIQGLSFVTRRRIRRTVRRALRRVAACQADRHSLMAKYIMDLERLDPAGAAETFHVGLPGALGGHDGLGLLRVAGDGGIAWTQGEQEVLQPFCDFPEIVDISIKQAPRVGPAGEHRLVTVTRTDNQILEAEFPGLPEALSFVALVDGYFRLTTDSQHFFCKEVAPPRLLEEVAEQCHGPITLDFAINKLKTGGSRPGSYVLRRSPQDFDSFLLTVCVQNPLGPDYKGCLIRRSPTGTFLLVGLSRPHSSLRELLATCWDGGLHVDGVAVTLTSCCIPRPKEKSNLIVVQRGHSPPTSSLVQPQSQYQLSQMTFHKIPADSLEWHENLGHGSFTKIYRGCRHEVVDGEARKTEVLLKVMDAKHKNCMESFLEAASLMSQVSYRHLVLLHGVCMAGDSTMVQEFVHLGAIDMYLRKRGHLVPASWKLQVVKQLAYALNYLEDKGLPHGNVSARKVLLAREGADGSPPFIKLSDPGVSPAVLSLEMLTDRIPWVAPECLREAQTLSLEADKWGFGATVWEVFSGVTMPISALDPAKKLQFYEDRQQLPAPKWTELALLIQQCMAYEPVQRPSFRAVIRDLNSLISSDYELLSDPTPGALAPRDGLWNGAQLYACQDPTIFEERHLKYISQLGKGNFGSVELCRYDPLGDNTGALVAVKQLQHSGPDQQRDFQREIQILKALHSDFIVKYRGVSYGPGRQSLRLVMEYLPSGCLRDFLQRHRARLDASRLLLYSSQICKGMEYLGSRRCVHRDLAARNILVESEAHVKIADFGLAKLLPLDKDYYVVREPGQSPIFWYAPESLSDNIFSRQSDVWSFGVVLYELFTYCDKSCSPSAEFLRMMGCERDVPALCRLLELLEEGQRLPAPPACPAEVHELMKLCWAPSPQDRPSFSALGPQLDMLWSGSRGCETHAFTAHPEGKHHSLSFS

[5] = target: T2, Tyrosine-protein kinase JAK3 (Homo sapiens); settings: at 10 µM
[6] = target: Mitogen-activated protein kinase 8 (Homo sapiens) (UniProt P45983); settings: at 1 µM
[7] = target: Mitogen-activated protein kinase 8 (Homo sapiens) (UniProt P45983); settings: at 10 µM
[8] = target: Mitogen-activated protein kinase 9 (Homo sapiens) (UniProt P45984); settings: at 1 µM
[9] = target: Mitogen-activated protein kinase 9 (Homo sapiens) (UniProt P45984); settings: at 10 µM
[10] = target: Mitogen-activated protein kinase 10 (Homo sapiens) (UniProt P53779); settings: at 1 µM
[11] = target: Mitogen-activated protein kinase 10 (Homo sapiens) (UniProt P53779); settings: at 10 µM
[12] = target: Vascular endothelial growth factor receptor 2 (Homo sapiens) (UniProt P35968); settings: at 1 µM
[13] = target: Vascular endothelial growth factor receptor 2 (Homo sapiens) (UniProt P35968); settings: at 10 µM
[14] = target: LIM domain kinase 1 (Homo sapiens) (UniProt P53667); settings: at 1 µM
[15] = target: LIM domain kinase 1 (Homo sapiens) (UniProt P53667); settings: at 10 µM
[16] = target: T3, Serine/threonine-protein kinase STK11 (Homo sapiens) (UniProt Q15831); settings: at 1 µM
T3 sequence (whole entry): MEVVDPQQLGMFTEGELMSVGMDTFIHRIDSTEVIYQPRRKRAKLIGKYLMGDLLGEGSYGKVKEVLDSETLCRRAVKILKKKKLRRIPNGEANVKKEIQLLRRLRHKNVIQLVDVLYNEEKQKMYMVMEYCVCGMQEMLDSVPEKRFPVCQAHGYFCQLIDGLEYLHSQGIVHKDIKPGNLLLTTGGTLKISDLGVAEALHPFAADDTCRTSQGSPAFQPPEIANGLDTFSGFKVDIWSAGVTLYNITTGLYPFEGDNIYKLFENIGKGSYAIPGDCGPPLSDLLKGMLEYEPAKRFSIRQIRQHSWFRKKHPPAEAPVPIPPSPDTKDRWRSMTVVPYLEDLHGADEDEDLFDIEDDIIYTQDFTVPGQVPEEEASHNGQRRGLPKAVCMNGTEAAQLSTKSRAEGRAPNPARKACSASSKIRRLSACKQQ

[17] = target: T3, Serine/threonine-protein kinase STK11 (Homo sapiens); settings: at 10 µM
[18] = target: Serine/threonine-protein kinase 10 (Homo sapiens) (UniProt O94804); settings: at 1 µM
[19] = target: Serine/threonine-protein kinase 10 (Homo sapiens) (UniProt O94804); settings: at 10 µM
[20] = target: Tyrosine-protein kinase Lck (Homo sapiens) (UniProt P06239); settings: at 1 µM
Chain of Tyrosine-protein kinase Lck (Homo sapiens) (P06239 2-509 limits assumed): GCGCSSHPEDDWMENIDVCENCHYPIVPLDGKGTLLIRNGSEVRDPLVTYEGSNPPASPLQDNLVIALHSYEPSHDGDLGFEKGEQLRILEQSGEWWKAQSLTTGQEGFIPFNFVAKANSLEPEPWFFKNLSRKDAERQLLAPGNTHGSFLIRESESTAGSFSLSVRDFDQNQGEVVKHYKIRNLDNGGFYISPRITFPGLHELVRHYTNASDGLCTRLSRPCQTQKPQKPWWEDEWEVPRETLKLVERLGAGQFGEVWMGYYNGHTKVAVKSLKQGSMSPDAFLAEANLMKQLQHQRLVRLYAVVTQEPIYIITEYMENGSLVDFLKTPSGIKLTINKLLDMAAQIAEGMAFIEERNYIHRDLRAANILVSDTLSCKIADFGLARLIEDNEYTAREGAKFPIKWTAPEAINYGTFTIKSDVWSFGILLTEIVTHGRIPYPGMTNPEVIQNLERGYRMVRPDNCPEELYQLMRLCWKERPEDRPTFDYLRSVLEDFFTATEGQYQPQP

Chain of Tyrosine-protein kinase JAK2 (Homo sapiens) (O60674 whole entry): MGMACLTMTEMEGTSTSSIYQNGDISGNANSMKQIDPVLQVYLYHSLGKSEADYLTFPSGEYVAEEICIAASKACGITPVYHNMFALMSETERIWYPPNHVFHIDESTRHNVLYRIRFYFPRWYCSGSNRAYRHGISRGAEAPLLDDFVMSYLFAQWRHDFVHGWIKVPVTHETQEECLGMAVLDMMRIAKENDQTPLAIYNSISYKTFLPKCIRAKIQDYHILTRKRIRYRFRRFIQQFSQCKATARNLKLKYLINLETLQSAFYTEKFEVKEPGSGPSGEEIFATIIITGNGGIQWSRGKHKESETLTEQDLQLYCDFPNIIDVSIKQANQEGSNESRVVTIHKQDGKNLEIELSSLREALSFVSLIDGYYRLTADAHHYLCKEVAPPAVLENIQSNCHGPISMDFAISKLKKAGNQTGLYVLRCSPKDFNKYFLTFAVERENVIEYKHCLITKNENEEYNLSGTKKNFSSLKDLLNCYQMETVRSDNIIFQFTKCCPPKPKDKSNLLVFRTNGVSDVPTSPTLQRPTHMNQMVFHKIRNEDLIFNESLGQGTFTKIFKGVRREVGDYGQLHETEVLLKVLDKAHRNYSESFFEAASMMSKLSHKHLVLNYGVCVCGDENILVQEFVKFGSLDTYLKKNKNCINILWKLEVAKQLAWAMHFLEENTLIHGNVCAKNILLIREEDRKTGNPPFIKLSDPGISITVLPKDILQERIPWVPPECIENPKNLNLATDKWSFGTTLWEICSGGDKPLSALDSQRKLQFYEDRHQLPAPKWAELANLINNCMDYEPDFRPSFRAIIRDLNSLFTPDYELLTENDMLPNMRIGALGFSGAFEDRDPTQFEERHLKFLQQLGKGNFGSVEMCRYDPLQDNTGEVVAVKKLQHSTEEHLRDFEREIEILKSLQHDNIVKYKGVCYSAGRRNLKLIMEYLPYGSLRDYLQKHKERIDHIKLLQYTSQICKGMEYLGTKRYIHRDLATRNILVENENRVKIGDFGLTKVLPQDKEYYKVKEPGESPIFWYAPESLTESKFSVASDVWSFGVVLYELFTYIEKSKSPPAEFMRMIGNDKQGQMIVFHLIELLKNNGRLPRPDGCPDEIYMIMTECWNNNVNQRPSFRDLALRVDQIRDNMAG
Chain of Serine/threonine-protein kinase 10 (Homo sapiens) (O94804 whole entry, looked up): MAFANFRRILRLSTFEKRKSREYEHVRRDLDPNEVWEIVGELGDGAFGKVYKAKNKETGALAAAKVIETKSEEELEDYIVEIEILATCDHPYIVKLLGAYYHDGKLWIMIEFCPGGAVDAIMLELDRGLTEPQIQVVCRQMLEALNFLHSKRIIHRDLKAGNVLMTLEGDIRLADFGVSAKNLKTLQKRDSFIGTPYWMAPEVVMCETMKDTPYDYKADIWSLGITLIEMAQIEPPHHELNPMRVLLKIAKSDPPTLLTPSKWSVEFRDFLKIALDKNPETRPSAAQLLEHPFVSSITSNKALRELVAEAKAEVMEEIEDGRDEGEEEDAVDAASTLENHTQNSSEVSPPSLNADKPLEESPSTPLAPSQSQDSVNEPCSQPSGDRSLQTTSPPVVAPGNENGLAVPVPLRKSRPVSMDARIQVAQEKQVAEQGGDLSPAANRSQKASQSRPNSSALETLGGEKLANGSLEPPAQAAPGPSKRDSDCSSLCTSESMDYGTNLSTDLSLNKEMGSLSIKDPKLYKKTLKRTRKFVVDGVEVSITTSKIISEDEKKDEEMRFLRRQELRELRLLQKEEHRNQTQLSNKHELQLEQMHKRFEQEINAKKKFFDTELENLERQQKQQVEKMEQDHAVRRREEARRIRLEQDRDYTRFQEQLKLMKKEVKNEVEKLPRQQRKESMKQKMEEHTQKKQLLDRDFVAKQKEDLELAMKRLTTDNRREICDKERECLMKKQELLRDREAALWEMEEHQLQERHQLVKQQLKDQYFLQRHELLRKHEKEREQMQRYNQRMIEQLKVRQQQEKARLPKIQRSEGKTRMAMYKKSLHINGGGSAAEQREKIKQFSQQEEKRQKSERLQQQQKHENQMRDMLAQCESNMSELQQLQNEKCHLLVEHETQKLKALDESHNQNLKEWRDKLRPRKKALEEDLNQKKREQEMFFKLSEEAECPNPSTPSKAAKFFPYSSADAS
Chain of LIM domain kinase 1 (Homo sapiens) (P53667 whole entry, looked up, the tested form may be a part): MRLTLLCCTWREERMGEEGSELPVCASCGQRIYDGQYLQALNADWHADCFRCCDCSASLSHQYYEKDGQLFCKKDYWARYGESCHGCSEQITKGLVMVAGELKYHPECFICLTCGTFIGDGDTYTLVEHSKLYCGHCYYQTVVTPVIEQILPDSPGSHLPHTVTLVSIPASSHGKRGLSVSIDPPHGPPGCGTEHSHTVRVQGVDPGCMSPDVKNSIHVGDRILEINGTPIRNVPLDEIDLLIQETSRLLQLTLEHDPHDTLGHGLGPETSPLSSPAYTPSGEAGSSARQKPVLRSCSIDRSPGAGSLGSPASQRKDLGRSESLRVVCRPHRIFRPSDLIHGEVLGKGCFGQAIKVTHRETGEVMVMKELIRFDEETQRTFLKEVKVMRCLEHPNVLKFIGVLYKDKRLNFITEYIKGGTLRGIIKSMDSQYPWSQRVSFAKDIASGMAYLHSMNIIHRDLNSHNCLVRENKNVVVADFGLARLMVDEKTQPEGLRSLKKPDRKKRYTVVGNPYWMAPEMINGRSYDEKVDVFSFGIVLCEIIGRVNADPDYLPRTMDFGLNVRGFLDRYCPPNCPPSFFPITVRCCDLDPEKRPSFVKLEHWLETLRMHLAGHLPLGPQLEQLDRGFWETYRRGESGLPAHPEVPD
Chain of Mitogen-activated protein kinase 8 (Homo sapiens) (P45983 whole entry): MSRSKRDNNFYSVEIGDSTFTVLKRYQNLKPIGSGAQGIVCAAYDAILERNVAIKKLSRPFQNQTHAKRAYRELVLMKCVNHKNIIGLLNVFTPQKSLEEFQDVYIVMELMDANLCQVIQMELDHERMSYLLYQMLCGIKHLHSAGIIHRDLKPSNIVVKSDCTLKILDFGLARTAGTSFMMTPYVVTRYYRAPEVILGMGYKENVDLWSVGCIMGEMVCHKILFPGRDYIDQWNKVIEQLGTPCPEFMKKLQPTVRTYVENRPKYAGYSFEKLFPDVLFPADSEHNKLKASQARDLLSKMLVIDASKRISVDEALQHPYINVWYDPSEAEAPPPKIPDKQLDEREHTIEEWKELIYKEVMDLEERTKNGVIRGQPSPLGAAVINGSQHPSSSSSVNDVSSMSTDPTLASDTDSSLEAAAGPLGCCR
Chain of Mitogen-activated protein kinase 10 (Homo sapiens) (P53779 whole entry): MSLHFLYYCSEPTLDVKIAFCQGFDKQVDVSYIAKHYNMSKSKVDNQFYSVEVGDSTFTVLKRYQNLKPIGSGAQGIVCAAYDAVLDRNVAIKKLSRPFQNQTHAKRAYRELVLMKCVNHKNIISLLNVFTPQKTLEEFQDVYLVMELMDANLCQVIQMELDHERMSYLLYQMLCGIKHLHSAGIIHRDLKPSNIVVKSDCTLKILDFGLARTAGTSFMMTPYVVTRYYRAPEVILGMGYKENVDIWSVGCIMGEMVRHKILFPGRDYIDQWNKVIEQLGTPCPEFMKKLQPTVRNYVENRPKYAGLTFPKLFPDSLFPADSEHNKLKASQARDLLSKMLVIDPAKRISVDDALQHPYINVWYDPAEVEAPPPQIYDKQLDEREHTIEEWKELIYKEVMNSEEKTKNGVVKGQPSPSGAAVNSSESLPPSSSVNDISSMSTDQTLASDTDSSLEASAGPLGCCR
Chain of Mitogen-activated protein kinase 9 (Homo sapiens) (P45984 whole entry, looked up): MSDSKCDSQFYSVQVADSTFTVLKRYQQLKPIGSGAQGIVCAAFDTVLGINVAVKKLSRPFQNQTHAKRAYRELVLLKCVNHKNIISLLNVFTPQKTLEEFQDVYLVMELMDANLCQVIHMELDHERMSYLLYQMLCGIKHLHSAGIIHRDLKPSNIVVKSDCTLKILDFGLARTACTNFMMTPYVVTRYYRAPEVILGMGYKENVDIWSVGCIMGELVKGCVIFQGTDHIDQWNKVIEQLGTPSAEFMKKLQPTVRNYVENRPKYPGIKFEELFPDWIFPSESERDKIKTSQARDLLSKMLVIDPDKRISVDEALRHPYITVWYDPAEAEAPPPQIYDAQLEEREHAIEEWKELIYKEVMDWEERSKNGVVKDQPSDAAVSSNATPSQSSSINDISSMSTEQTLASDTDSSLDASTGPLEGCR

| Structure (SMILES) | residual activity [1] | residual activity [2] | residual activity [3] | residual activity [4] | residual activity [5] | residual activity [6] | residual activity [7] | residual activity [8] | residual activity [9] | residual activity [10] | residual activity [11] | residual activity [12] | residual activity [13] | residual activity [14] | residual activity [15] | residual activity [16] | residual activity [17] | residual activity [18] | residual activity [19] | residual activity [20] |
| --- | --- | --- | --- | --- | --- | --- | --- | --- | --- | --- | --- | --- | --- | --- | --- | --- | --- | --- | --- | --- |
| CCN(CC)CCCCN1c2ccccc2Oc2ccc(Cl)cc21 | 102% | 107% | 138% | 110% | 142% | 113% | 91% | 106% | 104% | 111% | 137% | 112% | 104% | 133% | 98% | 103% | 94% | 110% | 100% | 84% |
| Cn1cnc2cc3c(Nc4cccc(Br)c4)ncnc3cc21 | 87% | 111% | 99% | 102% | 108% | 98% | 77% | 112% | 94% | 54% | 9% | 49% | 19% | 105% | 57% | 101% | 99% | 31% | 10% | 42% |
| Cc1ccc(NC2=CC(=O)c3sc(C)nc3C2=O)cc1 | 101% | 97% | 104% | 113% | 107% | 112% | 92% | 100% | 106% | 83% | 82% | 97% | 89% | 84% | 82% | 98% | 98% | 113% | 105% | 86% |
| O=C1Nc2ccccc2/C1=C1/Nc2ccccc2/C1=N\OCCC(O)CO (stereo not given) | 2% | 27% | 29% | 13% | 1% | 56% | 61% | 43% | 30% | 5% | 20% | 3% | 1% | 42% | 33% | 30% | 3% | 62% | 70% | 4% |
| O=C(Nc1cccc(Nc2cc(Nc3cccc(C(F)(F)F)c3)ncn2)c1)C1CC1 | 95% | 116% | 138% | 106% | 115% | 107% | 83% | 104% | 103% | 82% | 52% | 96% | 75% | 87% | 31% | 102% | 96% | 92% | 57% | 72% |
| COc1ccc(CNc2nc(N(CCO)CCO)nc3c2ncn3C(C)C)cc1 | 85% | 91% | 99% | 105% | 107% | 104% | 87% | 83% | 85% | 75% | 70% | 79% | 74% | 90% | 88% | 126% | 73% | 101% | 88% | 62% |
| Ic1cccc(CSc2nnc(-c3ccncc3)o2)c1 | 95% | 86% | 104% | 102% | 89% | 93% | 84% | 90% | 96% | 73% | 68% | 77% | 65% | 84% | 75% | 96% | 94% | 104% | 95% | 58% |
| Cn1cc(/C=C2\C(=O)Nc3ccc(S(N)(=O)=O)cc32)c2ccccc21 | 1% | 53% | 21% | 45% | 11% | 109% | 95% | 98% | 95% | 58% | 40% | 28% | 7% | 101% | 53% | 103% | 100% | 45% | 7% | 20% |
| CN(C)c1ccc(/C=C2\C(=O)Nc3ccccc32)cc1 | 65% | 115% | 83% | 86% | 32% | 106% | 93% | 102% | 98% | 110% | 106% | 4% | 3% | 108% | 89% | 94% | 102% | 100% | 77% | 129% |
| O=C(O)c1ccc2c3c1cccc3c(=O)n1c3ccccc3nc21 | 94% | 100% | 40% | 46% | 9% | 105% | 79% | 83% | 55% | 78% | 34% | 41% | 56% | 101% | 89% | 107% | 95% | 60% | 39% | 83% |
| CCOc1cc2ncnc(Nc3cccc(Br)c3)c2cc1OCC | 85% | 118% | 88% | 105% | 87% | 99% | 77% | 105% | 96% | 43% | 11% | 54% | 13% | 107% | 49% | 98% | 94% | 23% | 10% | 39% |
| CO[C@H]1C[C@@H]2CC[C@@H](C)[C@@](O)(O2)C(=O)C(=O)N2CCCC[C@H]2C(=O)O[C@H]([C@H](C)C[C@@H]2CC[C@@H](O)[C@H](OC)C2)CC(=O)[C@H](C)/C=C(\C)[C@@H](O)[C@@H](OC)C(=O)[C@H](C)C[C@H](C)/C=C/C=C/C=C/1C | 113% | 101% | 160% | 103% | 124% | 107% | 90% | 111% | 96% | 108% | 153% | 100% | 96% | 102% | 91% | 101% | 99% | 85% | 90% | 121% |
| COc1ccc(S(=O)(=O)N(CCO)c2ccccc2CN(C)C/C=C/c2ccc(Cl)cc2)cc1 | 94% | 102% | 131% | 116% | 104% | 95% | 85% | 92% | 97% | 82% | 88% | 100% | 95% | 93% | 83% | 100% | 93% | 107% | 89% | 80% |
